Source: PubChem BioAssay
Hits are enriched below; roughly 2.2% of the tested compounds scored in any of these assays.
TDP43 rescue: inhibitors of TDP-43 toxicity in yeast; TDP-43 expressing yeast growth rescue, BacTiter-Glo, 24 h; Potency, µM (top dose mostly 46.1 µM), without a hit: at the highest dose growth rescue (activation), actives largely listed as activators; 1.8% of 410,000 active; AID 652104; further: % of control where 0% means no effect; nearly all actives have a fitted effect of over 50% in size
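Galactose-induced TDP-43 yeast, OD600=0.02, compound pinned; 24 hr, 30 deg C; BacTiter-Glo luminescence for growth. Inhibitors of TDP-43 toxicity read as activators.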
FUS yeast rescue: suppressors of FUS proteinopathy in yeast; Potency, µM (doses to about 76.6 µM), hits mostly activators; AID 1347120; 0.24% of 390,000 active; S. cerevisiae FUS-expressing, growth rescue, OD600, 24 h;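 further: plate controls were DMSO vehicle for no effect and reference control for full effect; nearly all actives have a fitted effect of over 55% in size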
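Toxicity suppression screen in FUS-yeast. Cells induced with 2% galactose, starting OD 0.005, treated 24hr at 30C with compounds at multiple final concentrations; growth by OD600.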
aSyn yeast inh: rescues yeast growth from alpha-synuclein toxicity; Yeast expressing alpha-synuclein, growth rescue, BacTiter-Glo, 24 h; Potency, µM (highest dose often 46.1 µM), for the others: at the highest dose growth rescue (activation), most hits filed as activators; 0.14% of 370,000 active; AID 652106; further: % of control where 0% means no effect; nearly all actives have a fitted effect of over 65% in size
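Galactose-induced alpha-syn yeast (OD600=0.02, raffinose-pregrown) + pinned cpd, 24 hr, 30 deg C; growth by BacTiter-Glo luminescence. Growth restoration scores as activation.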
Mito fusion yeast: mitochondrial division inhibition or fusion activation; Potency, µM (doses to about 46.1 µM), without a hit: at the highest dose growth rescue (activation), most hits filed as activators; 0.23% of 320,000 active; S. cerevisiae fusion-defective mutant growth rescue, CellTiterGlo 48 h; further: % of control where 0% means no effect; nearly all actives have a fitted effect of over 45% in size
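Yeast fusion mutant, YPEG (non-fermentable carbon), compound, 48 h at 37C non-permissive; CellTiterGlo added, 10 min RT, luminescence read. Rescued growth = division inhibition.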
Abeta rescue: restores growth of yeast expressing A-beta42 peptide; Potency, µM (titrated, usually from 46.1 µM), most hits filed as activators; yeast expressing A-beta42, growth rescue, OD600, 48 h; response scale: 0% DMSO, 100% iron-clioquinol control; 0.063% of 410,000 active; further: nearly all actives have a fitted effect of over 55% in size
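Yeast growth medium received pinned compounds, then yeast cells expressing toxic A-beta were added; plates incubated at 30 C for 48 hr. Growth read as absorbance at 600 nm, normalized to DMSO and equimolar FeCl3 plus clioquinol controls.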
Active calls of the source: *; i = inactive; ? = inconclusive; / = no result shown; ! = not active in a repeat; [ ] = dose if it differs, or a comment. The call rests on the fitted dose curve; in most records, active means well fitted curve in the direction sought with a large enough effect; inconclusive means small, poorly fitted or top-dose-only effect, or another doubt; inactive means no such curve, though single readings can be large; an effect the other way counts as inactive or inconclusive. Potency means the concentration at half of the fitted maximal effect.

SMILES	TDP43 rescue	FUS yeast rescue	aSyn yeast inh	Mito fusion yeast	Abeta rescue
CCN(CC)c1ccc(/C=C(\C#N)c2ccccn2)cc1	15.8µM*	i	-3.7%	11.0%	i
CCOC(=O)c1cc(-c2ccc(OC)cc2)n(CCC(=O)Nc2cccc(C(C)=O)c2)c1C	10.2%	i	/	/	i
O=C(CCNS(=O)(=O)c1ccc(Br)cc1)NC1CCCCC1	0.2%[0.397 µM]	?	6.3%	6.3%	i
Cc1ccc(Cn2c(=O)c3cccnc3n(CC(=O)Nc3cc(Cl)ccc3C)c2=O)cc1	8.6%	i	/	/	i
Cc1cc(Cl)ccc1NC(=S)NCc1ccc(F)cc1	17.8µM*	i	-8.3%	-9.0%	i
COc1cccc(CNC(=O)c2ccc3oc(=O)n(Cc4ccccc4)c3c2)c1	25.1µM*	i	/	/	?
COc1ccc2nc(N3CCCCC3)c(C#N)cc2c1	12.6µM*	i	4.1%	3.8%	i
COc1ccc(OCCn2cc(C=O)c3ccccc32)cc1	10µM*	i	-8.4%	2.1%	i
CC(C)C(=O)Nc1ncc(Cc2cccc(Cl)c2)s1	17.8µM*	i	0.6%	-9.8%	?
CCc1cc(Cn2nc(-c3ccccc3)cc2C(=O)NCCOC)on1	-1.7%	i	1.0%	0.8%	i
CN(C)c1ccc(/C=C/c2ccc3cc(F)ccc3n2)cc1	/	/	-17.4%	/	/
CC(=O)N1N=C(c2cccs2)CC1c1ccc(Br)cc1 (stereo unspecified)	25.1µM*	i	2.9%	-0.9%	i
COc1ccc(Nc2nc(C)c(-c3ccccc3)s2)cc1	12.6µM*	/	-18.1%	-1.2%	i
O=C1c2ccccc2NC(c2ccc(OCc3ccccc3)c(OCc3ccccc3)c2)N1Cc1ccco1 (stereo unspecified)	/	/	8.6%	/	/
CCn1c(/C=C/c2ccc(O)cc2)nc2ccccc2c1=O	17.8µM*	i	1.8%	3.2%	i
O=C(/C=C/c1ccc2c(c1)OCO2)c1ccco1	15.8µM*	/	9.7%	6.1%	i
O/N=C(/C[n+]1csc2ccccc21)c1ccccc1	/	/	-7.8%	/	/
COc1ccc(NC(=O)c2cn(-c3ccccc3)nc2-c2cc3ccccc3o2)cc1	4.3%	i	6.3%	2.3%	i
C[C@H]1[C@@H](OC(=O)Nc2ccccc2F)CC[C@@]23CCCN2C(=O)CCC[C@@H]13	/	i	/	/	/
Cc1nc(Nc2ccccc2)sc1C(=O)c1ccc(F)cc1	22.4µM*	i	-0.4%	-101.9%	i
Cc1nc(Sc2ccccc2)c(C#N)cc1-c1ccccc1	0.5%	i	-9.1%	2.8%	i
Cc1cc(C)c(Cn2c(C)c(CNCCCc3ccccc3)c(C(=O)O)c2C)c(C)c1	-1.6%	?	/	/	i
CCSc1ncc(Cl)c(C(=O)N2CCN(c3ccccc3OC)CC2)n1	35.5µM*	i	/	/	i
O=C(Oc1ccc(C(=S)N2CCOCC2)cc1Cl)c1ccccc1F	11.8%	i	-20.6%	1.5%	i
Cc1ccc(C(=O)c2oc3ccccc3c2NC(=O)COc2ccccc2C)cc1	-22.2%	i	-16.0%	/	i
SMILES	TDP43 rescue	FUS yeast rescue	aSyn yeast inh	Mito fusion yeast	Abeta rescue
Cc1ccc(Cl)cc1NC(=O)COC(=O)C1CCCC1	18.6%	i	-5.0%	8.0%	5.62µM*
CSc1cccc(NC(=O)Cn2c3ncccc3c(=O)n2-c2ccc(C)cc2)c1	5.8%	i	/	/	i
CCOC(=O)CS(=O)(=O)c1nc(-c2ccc(F)cc2)cc(C(F)(F)F)n1	22.4µM*	i	6.6%	-2.6%	i
Cc1cc(-c2csc(N)n2)c(C)n1C	-3.2%	i	-7.9%	-1.2%	i
COc1ccc(CN(CC2CCC(C(=O)O)CC2)C(=S)Nc2ccccc2C)cc1 (stereo unspecified)	-9.7%[0.397 µM]	i	2.0%	-4.7%	i
COc1cccc(Cn2c(CNC(=O)CCc3ccccc3)nc3cccnc32)c1	7.1%	i	/	/	i
COc1ccc(NC(=O)C2Cc3c(-c4ccc(Cl)cc4)ccnc3O2)cn1 (stereo unspecified)	35.5µM*	i	13.5%	/	i
CCN(C(=O)C1CCCN(c2ncnc3c2nc2n3CCCCC2)C1)c1cccc(C)c1 (stereo unspecified)	14.1µM*	i	/	/	i
CCCNC(=O)c1cc2c(c(-c3cccc(-c4ccccc4F)c3)n1)[C@@H](CCO)N(C(=O)CC1CC1)C2	14.1µM*	?	0.0%	/	i
CC(=O)Nc1ccc(Nc2nc(Nc3ccc(Cl)cc3)nc(N3CCOCC3)n2)cc1	/	/	15.6%	/	/
O=C(Nc1nnc(SCC(=O)N2CCOCC2)s1)C1CC(=O)N(c2ccccc2)C1 (stereo unspecified)	-16.0%	i	16.6%	0.6%	i
O=C(NCc1ccco1)C1CCCN(c2ncccn2)C1 (stereo unspecified)	/	i	/	/	/
Cc1ccc(CCNC(=O)c2c(C)oc3ncnc(N4CCOCC4)c23)cc1	5.5%	i	/	/	i
COC(=O)C(=Cc1ccccc1[N+](=O)[O-])C(=O)OC	15.8µM*	i	0.1%	-61.3%	i
COc1ccc(OC)c(NC(=O)c2ccc(Cl)cc2)c1	-13.2%	i	-1.0%	15.4%	i
Cc1cccc(N2CCN(C(=O)CS(=O)(=O)Cc3nc(-c4ccccc4C)oc3C)CC2C)c1 (stereo unspecified)	25.1µM*	?	/	/	i
CCc1ccc(C(=O)c2cn(Cc3ccc(F)cc3)c3cc(OC)c(OC)cc3c2=O)cc1	?	35.5µM*	/	/	i
Cc1ccc2nc(-c3cccc(Br)c3)cc(C(=O)NC3=NCCS3)c2c1	20µM*	i	-25.6%	23.5%	i
Cc1cccc(CSc2cn(CC(=O)N3CCCCC3)c3ccccc23)c1	12.6%	i	/	/	i
CCc1ccc(CCC(=O)Nc2ccc(Br)cc2)o1	22.4µM*	i	-25.3%	-4.3%	i
COc1cc(C2c3c(-c4ccccc4O)n[nH]c3C(=O)N2Cc2ccco2)ccc1OCC(C)C (stereo unspecified)	23.8%	i	/	/	i
COc1ccc2c(c1OC)C(=O)OC2c1ccc(O)cc1 (stereo unspecified)	/	/	-0.4%	/	/
COc1ccccc1NC(=S)NCCc1ccc(Cl)cc1	15.8µM*	i	6.0%	-1.2%	i
O=C1CCc2cc(NS(=O)(=O)c3ccc(Br)cc3)cc3c2N1CC3	7.9%	i	3.16µM*	10.6%	i
Cc1ccc(NC(=O)CN2C(=O)COc3ccc(S(=O)(=O)N4CCCCCC4)cc32)cc1Cl	14.7%	i	/	/	i
SMILES	TDP43 rescue	FUS yeast rescue	aSyn yeast inh	Mito fusion yeast	Abeta rescue
Brc1ccccc1-c1nnc(-c2cccnc2)o1	15.8µM*	i	-0.2%	0.9%	i
COc1ccc(S(=O)(=O)N(C)C[C@H]2Oc3ccc(NS(=O)(=O)c4ccccc4)cc3C(=O)N([C@H](C)CO)C[C@@H]2C)cc1	4.2%	17.8µM*	-0.3%	/	i
COc1ccc(S(=O)(=O)N(CCc2ccccc2)CC(=O)NCc2ccccc2)cc1OC	0.8%	i	/	/	i
COc1ccc(N2CC3=C(C2=O)C(c2ccc(O)c(OC)c2)NC(=O)N3C)cc1 (stereo unspecified)	8.5%	i	-0.5%	/	i
Cc1ccccc1CCNC(=O)c1cc(C2CC2)nc2c1cnn2C(C)C	35.5µM*	i	8.1%	?	i
CC(=O)Nc1cccc(C(=O)OCC(=O)c2ccc(S(=O)(=O)N3CCCCC3)cc2)c1	15.7%	i	-8.2%	-4.6%	i
